Results on 41 compounds are retold here after PubChem BioAssay AID2313 (Broad Institute, 2010).

In all, about 22,000 compounds went through this assay and about 460 (2.1%) were called active. Roughly 2% stayed inconclusive and do not appear here.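 Rule for the calls: active = mean inhibition across valid replicates above about 65% (limit read from the data); inconclusive = mean under the limit, yet half or more replicates past it; inactive = the rest.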 Many of the other results were omitted from the sample, so actives are more common in it than they were.

Broadly, the inhibition is the relative decrease from the control value, in per cent.

The experiment is described as follows: Hedgehog pathway signaling inhibitors, primary screen, luminescence, Shh-LIGHT2 cells, Gli-luciferase (AID 2313).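 Note: pathway switched on by Shh-conditioned medium diluted 1 in 25 in low serum.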 The conditions noted are these: Shh-LIGHT2 Gli-luciferase reporter, 30 h; stronger effect = higher value. Background: Reporter assays use an easily measured gene product as a stand-in for the process of interest.
`O=c1c2ccccc2c(-c2ccccc2)nn1Cc1ccccc1`: the inhibition is 9.85% (inactive).

For the compound `O=C(O)c1ccc(NS(=O)(=O)c2ccc3c4c(cccc24)C(=O)N3)cc1`, the inhibition was -9.19% (inactive).

As to `C[C@@H]1CCCCO[C@H](CN(C)C(=O)Nc2cccc3ccccc23)[C@@H](C)CN([C@H](C)CO)C(=O)c2cc(NC(=O)Nc3ccc4c(c3)OCO4)ccc2O1`, the inhibition was -3.94% (inactive).

Consider `COc1ccc(CN(C)C[C@H]2OCCCC[C@@H](C)Oc3ccc(NC(=O)Nc4cccc5ccccc45)cc3C(=O)N([C@H](C)CO)C[C@@H]2C)cc1`, for which the inhibition is 17.8% (inactive).

With `COc1ccc(S(=O)(=O)N(C)C[C@H]2Oc3ccc(NC(=O)Nc4c(C)noc4C)cc3C(=O)N([C@@H](C)CO)C[C@@H]2C)cc1`, the inhibition is 14.6% (inactive).

Take `COc1ccc(NC(=O)N(C)C[C@H]2Oc3c(NC(=O)NC(C)C)cccc3C(=O)N([C@@H](C)CO)C[C@H]2C)cc1`: the inhibition was -18.8% (inactive).

In the case of `C[C@@H]1CN([C@H](C)CO)C(=O)Cc2cc(NC(=O)Nc3ccc(C(F)(F)F)cc3)ccc2O[C@H]1CN(C)Cc1ccc(-c2ccccc2)cc1`, the inhibition was -14% (inactive).

Turning to `Cc1ccc(OCc2n[nH]c(=S)n2C2CCCCC2)c2c1CCC2`, the inhibition is 9.84% (inactive).

In the case of `COc1ccc(NC(=O)Nc2cccc3c2O[C@@H](CN(C)S(=O)(=O)c2ccc(C)cc2)[C@H](C)CN([C@@H](C)CO)C3=O)cc1`, the inhibition was 26% (inactive).

`C[C@@H]1CCCCO[C@@H](CN(C)C(=O)Nc2cccc3ccccc23)[C@@H](C)CN([C@H](C)CO)C(=O)c2cc(NS(C)(=O)=O)ccc2O1`: the inhibition was 33.2% (inactive).

As to `CCCN(C)C[C@H]1OCCCC[C@@H](C)Oc2ccc(N(C)C)cc2C(=O)N([C@H](C)CO)C[C@@H]1C`, the inhibition is -12.9% (inactive).

As for `COC(=O)C1=CO[C@@H](O[C@@H]2O[C@H](CO)[C@@H](O)[C@H](O)[C@H]2O)[C@@H]2[C@@](C)(O)[C@@H](OC(=O)/C=C/c3ccc(OC)c(OC)c3)C[C@]12O`, the inhibition was 3.81% (inactive).

Regarding `Cc1noc(C)c1S(=O)(=O)Nc1ccc2c(c1)CC(=O)N([C@H](C)CO)C[C@@H](C)[C@@H](CN(C)Cc1ccncc1)O2`, the inhibition was 48% (inactive).

Take `C[C@@H]1CN([C@H](C)CO)C(=O)c2cc(NS(=O)(=O)c3ccc(F)cc3)ccc2O[C@H]1CN(C)C(=O)Nc1cccc2ccccc12`: the inhibition was -17% (inactive).

`C[C@H]1CN([C@@H](C)CO)C(=O)c2cccc(NC(=O)Nc3ccccc3)c2O[C@H]1CN(C)S(=O)(=O)c1ccc(Cl)cc1`: the inhibition is 108% (active).

Turning to `Cc1cc(=O)oc2cc(OCc3cccc(F)c3)ccc12`, the inhibition is -75.4% (inactive).

As to `COc1ccc(CN(C)C[C@H]2Oc3ccc(NS(=O)(=O)c4ccc(C)cc4)cc3C(=O)N([C@@H](C)CO)C[C@H]2C)cc1`, the inhibition was 29.4% (inactive).

On to `CC(C)NC(=O)N(C)C[C@H]1Oc2c(NC(=O)c3ccncc3)cccc2C(=O)N([C@@H](C)CO)C[C@H]1C`, for which the inhibition was 10.7% (inactive).

For the compound `COc1cc(/C=C2\Oc3cc(O)cc(O)c3C2=O)ccc1O`, the inhibition is 3.42% (inactive).

Consider `CC(C)NC(=O)Nc1ccc2c(c1)CC(=O)N([C@H](C)CO)C[C@H](C)[C@H](CN(C)Cc1ccc3c(c1)OCO3)O2`, for which the inhibition is -12.2% (inactive).

Consider `COC(NC(=O)c1ccccc1)(C(F)(F)F)C(F)(F)F`, for which the inhibition was -45.7% (inactive).

`CNC[C@H]1Oc2ccc(NS(=O)(=O)c3ccc(F)cc3)cc2CC(=O)N([C@H](C)CO)C[C@H]1C`: the inhibition is -2.19% (inactive).

As for `CC(C)(C)c1ccc(-c2[nH]nc(NC(=O)c3ccccc3Cl)c2Br)cc1`, the inhibition was 25.9% (inactive).

On to `C[C@@H]1CN([C@H](C)CO)C(=O)c2cccc(NC(=O)Nc3ccc4c(c3)OCO4)c2O[C@H]1CN(C)C(=O)Nc1ccc(F)cc1`, for which the inhibition was -8.45% (inactive).

`C[C@H](CO)N1C[C@H](C)[C@@H](CN(C)Cc2ccc(C(F)(F)F)cc2)Oc2c(NC(=O)NC3CCCCC3)cccc2C1=O`: the inhibition was 23.9% (inactive).

On to `O=C(NCCN1CCCCC1)Nc1cccc(Cl)c1`, for which the inhibition was 20.6% (inactive).

As to `C[C@H]1CN([C@@H](C)CO)C(=O)Cc2cc(NS(C)(=O)=O)ccc2O[C@@H]1CN(C)CC1CC1`, the inhibition is 70.7% (active).

With `C[C@H](CO)N1C[C@H](C)[C@H](CN(C)Cc2ccc3c(c2)OCO3)Oc2c(cccc2N(C)C)C1=O`, the inhibition was -27.6% (inactive).

Turning to `C[C@H]1CN([C@@H](C)CO)C(=O)Cc2cc(NS(=O)(=O)c3cn(C)cn3)ccc2O[C@H]1CN(C)C(=O)Nc1ccc(F)cc1`, the inhibition was 6.67% (inactive).

As to `CC(C)NC(=O)N(C)C[C@H]1Oc2c(NS(=O)(=O)c3ccc(Cl)cc3)cccc2C(=O)N([C@@H](C)CO)C[C@H]1C`, the inhibition was 3.77% (inactive).

Regarding `COc1ccc(NC(=O)Nc2cccc3c2O[C@H](CN(C)C(=O)Nc2cccc4ccccc24)[C@H](C)CN([C@H](C)CO)C3=O)cc1`, the inhibition is -19.9% (inactive).

As for `C[C@@H]1CN([C@@H](C)CO)C(=O)c2cc(NC(=O)c3ccncc3)ccc2O[C@H]1CN(C)Cc1ccc(C(=O)O)cc1`, the inhibition is 13.9% (inactive).

For `CS(=O)(=O)c1sc(C(=O)NC(=S)Nc2ccc(OC(F)(F)F)cc2)c2c1C=CCC2`, the inhibition was 42.2% (inactive).

Take `C[C@@H]1CN([C@H](C)CO)C(=O)c2cc(NC(=O)c3ccncc3)ccc2O[C@H]1CN(C)Cc1ccc(Oc2ccccc2)cc1`: the inhibition is 73.2% (active).

Take `Cc1ccc(S(=O)(=O)Nc2ccc3c(c2)C(=O)N([C@H](C)CO)C[C@@H](C)[C@H](CN(C)Cc2ccccc2)O3)cc1`: the inhibition is 15.5% (inactive).

With `C=C1CCC2C(C)(C)C(O)CCC2(C)C1CC/C(C)=C/C(=O)O` (stereo unspecified), the inhibition is 4.62% (inactive).

In the case of `COc1ccc(CN(C)C[C@H]2Oc3c(NS(=O)(=O)c4ccccc4)cccc3C(=O)N([C@H](C)CO)C[C@@H]2C)cc1`, the inhibition is -36.7% (inactive).

`Cc1ccc(S(=O)(=O)N(C)C[C@@H]2Oc3c(NC(=O)C4CC4)cccc3C(=O)N([C@H](C)CO)C[C@@H]2C)cc1`: the inhibition is 115% (active).

As to `Cc1ccc(S(=O)(=O)Nc2ccc3c(c2)C(=O)N([C@@H](C)CO)C[C@H](C)[C@@H](CN(C)CC2CC2)O3)cc1`, the inhibition was 11.4% (inactive).

In the case of `C[C@@H]1O[C@@H](O[C@H]2[C@@H](Oc3cc(O)c4c(c3)O[C@H](c3ccc(O)cc3)CC4=O)O[C@H](CO)[C@@H](O)[C@@H]2O)[C@H](O)[C@H](O)[C@H]1O`, the inhibition is -8.61% (inactive).

As to `CNC[C@@H]1Oc2c(NC(=O)Nc3ccc(F)cc3)cccc2C(=O)N([C@@H](C)CO)C[C@@H]1C`, the inhibition is 15.5% (inactive).
